“And” between values parts separate entries of the source, which are not always exact repeats. Equal entries are not always repeated. Records with an inconclusive call do not appear. Some compounds were tested as several samples or in several runs, with calls that do not always agree. Values without a mark were called inactive. The source made the active and inactive calls. The call rests on the fitted dose curve; in most records, active means well fitted cell-killing curve with a large enough effect; inconclusive means small, poorly fitted or top-dose-only effect; inactive means flat fitted curve, though single readings scatter.
assay: Cellular viability qHTS for adrenocortical cancer (ACC) cell line SW-13 (AID 1963989); conditions: SW-13 ACC cells viability, CellTiter-Glo, 48 h; activity (max response): stronger effect = lower value; further: nearly all actives have a fitted effect of over 65% in size;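 on activity (max response): cells grown in serum-free medium with ITS supplement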
Description: PI: Naris Nilubol, MD Surgical Oncology Program, National Cancer Institute (NCI) National Institute of Health (NIH), Bethesda, Maryland Adrenocortical cancer (ACC) is a rare malignancy with poor survival outcomes and few treatment options. Currently, mitotane is the only FDA-approved therapy for ACC. Although adjuvant radiation therapy is rarely utilized, it has the potential to improve survival in select cases. Through a quantitative high-throughput drug screen (qHTS), we identified auranofin (AF), a thioredoxin reductase (TXNRD) inhibitor, as a promising candidate drug. This study aims to evaluate whether AF can enhance the efficacy of radiation therapy in the treatment of ACC. Two human ACC cell lines, SW-13 and NCI-H295R, were screened using the National Center for Advancing Translational Sciences (NCATS) Pharmaceutical Collection (NPC) and the Mechanism Interrogation PlatE (MIPE) library (~4,991 compounds). CellTiter-Glo (Cat # G7570, Promega, Madison, WI) was utilized to measure cell viability. Described herein are the results of the corresponding viability assay.
PROTOCOL TABLE (as described by Inglese J, Shamu CE and Guy RK. 2007) SEQUENCE No. (e.g., 1, 2, 3, etc.); […] (e.g., Cells, Incubation, Reagent, etc.); VALUE; DESCRIPTION. 1; Cells; 5 uL; white, solid-bottom, 1536-well tissue-culture treated plates. 2; Time; overnight culture at 37C with 5% CO2. 3; Compounds and control; 23 nL; Kalypsis pin tool (Wako USA) equipped with a 1536-well pin head to transfer to the assay plates. 4; Time; 48 hours; 37C with 5% CO2. 5; Reagent; 4 uL; CellTiter-Glo luminescent substrate mix. 6; Time; 20 min at room temperature. 7; Detection; Luminescence; ViewLux plate reader NOTES (numbers refer to Sequence numbers above) 1. SW13 cells were harvested from a T175 flask and resuspended in ITS-supplemented DMEM serum-free medium at a concentration of 300 000 cells/mL. Then 5 uL of resuspended cells were dispensed into each well of white, solid-bottom, 1536-well tissue-culture-treated plates using a multidrop combi dispenser. The plates were covered with stainless steel gasket lids. 2-3. The plates were cultured overnight at 37C with 5% CO2. Twenty-three nL of compounds (eight selected concentrations from the NPC / MIPE) or positive control (10 mM stock of bortezomib) in DMSO was transferred to each well of the assay plate using a pin tool (Kalypsys, San Diego, CA, USA). The final concentration of the compounds in the 5 uL assay volume ranged from 0.5 nM to 46 uM. 4-6. After 48 hours of incubation at 37C and 5% CO2, 4 uL of CellTilter-Glo luminescent substrate mix (Promega, Madison, WI, USA) was added to each well. Then the plates were incubated for 20 minutes at room temperature. 7. After incubation, luminescence was measured using a ViewLux plate reader (PerkinElmer, Waltham, MA, USA) with a clear filter was used to measure the number of metabolically competent cells. To determine compound activity in the qHTS assay, the titration-response data for each sample was plotted and modeled by a four-parameter logistic fit yielding IC50 and efficacy (maximal response) values. […] REFERENCES: Inglese J, Shamu CE and Guy RK, Reporting data from high throughput screening of small molecule libraries, Nature Chemical Biology, 2007, 3(8): 438-441. doi.org/10.1038/nchembio0807-438.
On the % scale 0 is the no-effect control and ±100 the full control effect.

Row | Compound | activity (max response) | Potency
1 | CCC(=O)NC[C@H](Cc1ccc(OCCc2nc(-c3ccccc3)oc2C)cc1)N/C(C)=C\C(=O)c1ccc(C(F)(F)F)cc1 | -7.93% | 
2 | CCCCOc1ccc(CC(=O)NO)cc1 | -10.9% | 
3 | Nc1ccc(O)c([N+](=O)[O-])c1 | 0.787% | 
4 | O=C1CSC(=O)N1C(CCc1ccncc1)COc1ccc(-c2cccc([N+](=O)[O-])c2)cc1 (stereo not given) |  | 7.08 µM (active)
5 | CN1[C@@H]2CCC[C@H]1CC(NC(=O)c1nn(C)c3ccccc13)C2 (stereo not given in full) | 2.83% | 
6 | O=C(c1ccc(F)c(F)c1Nc1ccc(I)cc1F)N1CC(O)([C@@H]2CCCCN2)C1 |  | 12.6 µM (active)
7 | Cc1ccccc1N=Nc1ccc(N=Nc2c(O)ccc3ccccc23)c(C)c1 | 15.2% | 
8 | C=CCc1cc(OC)c(O)c(C(=O)NCCO)c1 | -2.94% | 
9 | COc1cc2c(Nc3ccc(Cl)c(Cl)c3F)ncnc2cc1OCC1C[C@@H]2CN(C)C[C@@H]2C1 (stereo not given in full) |  | 2 µM (active)
10 | C[C@H]1COc2c(N3CCN(C)CC3)c(F)cc3c(=O)c(C(=O)O)cn1c23 | 6.21% | 
11 | CCCCCCCCCCCCCCCC[N+](C)(C)Cc1ccccc1 |  | 8.2 µM (active)
12 | O=c1[nH]cnc2c1ncn2[C@@H]1O[C@H](CO)[C@@H](O)[C@H]1O | 4.44% | 
13 | COc1cc(C(=O)NC2CCN(C)CC2)ccc1Nc1ncc2c(n1)N(C1CCCC1)CCC(=O)N2C(C)C |  | 25.1 µM (active)
14 | CC1=C(CC(=O)O)c2cc(F)ccc2C1=Cc1ccc(S(C)=O)cc1 (stereo not given) | 10.2% | 
15 | OCCN(CCO)c1nc(N2CCCCC2)c2nc(N(CCO)CCO)nc(N3CCCCC3)c2n1 | -9.57% | 5.17 µM (active)
16 | COc1cc2ncn(-c3cc(OCc4ccccc4S(C)(=O)=O)c(C#N)s3)c2cc1OC | -11.8% | 
17 | CCN(CC)CCCCNc1ncc2cc(-c3cc(OC)cc(OC)c3)c(NC(=O)NC(C)(C)C)nc2n1 |  | 28.2 µM (active)
18 | CN1CCN(C(=O)C2CCCCC2)CC1 | 7.59% | 
19 | O=C(OCC1(COC(=O)c2cccnc2)CCCC(COC(=O)c2cccnc2)(COC(=O)c2cccnc2)C1O)c1cccnc1 | 7.27% | 
20 | CCc1ccc(OCc2ccccc2C(=O)Nc2ccc3nc(C)cc(N)c3c2)cc1 |  | 5.01 µM (active)

Row | Compound | activity (max response) | Potency
21 | CC(C)OC(=O)c1cc2c(OCC(O)CNC(C)(C)C)cccc2[nH]1 (stereo not given) | -10.4% | 
22 | O=C(N[C@H]1CCC[C@H](CO)C1)C1CCN(c2nc3cc(Cl)c(-c4ccc(Cl)cc4)cc3o2)CC1 | -10.9% | 
23 | COc1ccc(Cc2cnc(N)nc2N)cc1OC | 8.41% | 
24 | Nc1ccc(O)cc1 | 0.149% | 
25 | CCOC(=O)[C@H](CCc1ccccc1)N[C@@H](C)C(=O)N1Cc2cc(OC)c(OC)cc2C[C@H]1C(=O)O | 2.85% | 
26 | O=C1c2ccccc2-c2n[nH]c3cccc1c23 | -13.1% | 
27 | Nc1nnnn1-c1ccccc1 | 1.62% | 
28 | CN(C)[C@@H]1C(=O)C(C(N)=O)=C(O)[C@@]2(O)C(=O)C3=C(O)c4c(O)ccc(Cl)c4[C@@H](O)[C@H]3C[C@@H]12 | -3.2% | 
29 | C=C1/C(=C\C=C2/CCC[C@]3(C)[C@@H]([C@H](C)CCCC(C)(C)O)CC[C@@H]23)C[C@@H](O)C[C@@H]1O |  | 28.2 µM (active)
30 | C[C@@H]1CC(=O)NN=C1c1ccc(NN=C(C#N)C#N)cc1 | -17.4% and 2.94% and -32.7% | 
31 | OC1(c2ccc(Cl)c(C(F)(F)F)c2)CCN(CCCC(c2ccc(F)cc2)c2ccc(F)cc2)CC1 |  | 4.11 µM (active)
32 | O=C1NC(c2ccccc2)(c2ccccc2)C(=O)N1COP(=O)(O)O | 10.4% | 
33 | CCOC(=O)c1ccc(NC(=O)CN2CCCCC2)cc1 | -5.52% | 
34 | C[C@H](CCC(=O)O)[C@H]1CC[C@H]2[C@@H]3[C@@H](O)C[C@@H]4C[C@H](O)CC[C@]4(C)[C@H]3CC[C@]12C | -9.5% | 
35 | Cc1ncc(-c2ccnc(Nc3ccc(S(C)(=O)=O)cc3)n2)n1C(C)C |  | 8.91 µM (active)
36 | CC1(C)[C@H](C(=O)O)N2C(=O)C[C@H]2S1(=O)=O | 9.85% | 
37 | C[C@@H]1CN(c2c(F)c(N)c3c(=O)c(C(=O)O)cn(C4CC4)c3c2F)C[C@H](C)N1 | -1.88% | 
38 | Cc1onc(-c2c(Cl)cccc2Cl)c1C(=O)N[C@@H]1C(=O)N2[C@@H]1SC(C)(C)[C@@H]2C(=O)O | 1.28% | 
39 | CNCC(O)c1ccc(O)c(O)c1 (stereo not given) | 4.94% | 
